This note sets out measurements from PubChem BioAssay.

As usually defined, the inhibition is the relative decrease from the control value, in per cent.

Active and inactive are the calls of the source.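 How the source made its calls, unless noted: active means inhibition of the reporter signal at or above 50%; inactive means inhibition below 50%.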

Assay [1] is described as follows: inhibitors of TNFa-induced NFkB p65 translocation, primary screen, imaging, HUVEC, MLSMR starter and 10KST1 sets (AID 438;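 active means inhibition above 20% together with a positive visual image hit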;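 further: compound added about 3h40 before a 20 min TNFalpha stimulation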;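 on inhibition: signal is the nuclear over cytoplasmic p65 intensity ratio per well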). Particulars: HUVEC TNFa-induced p65 nuclear translocation; cell count: measured here: nuclei count (cytotoxicity indicator), at 2.08 µM; inhibition: at 2 µM, stronger effect = higher value, 0% TNFa-plus-vehicle, 100% no-TNFa wells.
Assay [2] is described as follows: inhibitors of mutant huntingtin aggregation, primary screen, imaging, exon1htt(103Q)mCFP cells, high-content imaging (AID 483;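 active means visual image review flags a hit and inhibition of aggregation exceeds 20%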;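 further: compound exposure lasted 3 days before fixation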;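 on nuclei count: percent of the per-plate median nuclei count of sample wells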). Particulars: exon1htt(103Q)mCFP cell line, aggregate imaging, at 2 µM; inhibition of aggregation: stronger effect = higher value; nuclei count: measured here: cell count, toxicity.
Assay [3] in a line: inhibitors of E-selectin induction by TNFa, primary screen, imaging, HUVEC, immunofluorescence, MLSMR starter and 10KST1 sets (AID 487;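 active means visually confirmed hit in the image check and inhibition above 20%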;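 on inhibition: signal is fraction of cell area covered by stained E-selectin grains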;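 on nuclei count: 100% = median nuclei count of all wells on the same plate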). Particulars: HUVEC TNFalpha-induced E-selectin immunofluorescence imaging, at 2 µM; inhibition: stronger effect = higher value; nuclei count: measured here: cell number, toxicity.
The target of assay [4] is Voltage-gated potassium channel subunit beta-2 (Rattus norvegicus) (UniProt P62483). The assay is described as follows: KvBeta enzyme negative modulators, primary screen, biochemical, NADPH fluorescence (AID 622;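 active means fluorescence slope higher than the sample average by over 3 SD, cut at about -0.22 in these data, passing the limit was not always enough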;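 further: slope of raw intensity against log time taken from 70 to 1610 s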). The note with it: recombinant KvBeta, 4-cyanobenzaldehyde reduction, at 10 µM, stronger effect = higher value.
For assay [5] the target is unchanged. Description: KvBeta positive modulators, primary screen, biochemical, NADPH fluorescence (AID 623;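 active means NADPH fluorescence slope more negative than the mean of all samples by about 3 SD, 99.7% confidence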;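 further: fluorescence intensity change per second fitted from 20 to 320 s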). The note with it: Recombinant KvBeta, NADPH fluorescence decrease slope, 10 min; at 10 µM; stronger effect = lower value.
Assay [6] concerns the target Alpha-2C adrenergic receptor (Homo sapiens) (UniProt P18825). Description: modulators of alpha2C/GIRK thallium flux, primary screen, cell-based, HEK293 alpha2C/GIRK1/2 (AID 624;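 active means fluorescence slope after compound addition differing from the mean of all screened samples at 99.7% confidence, in either direction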;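 further: slope of fluorescence ratio to pre-addition baseline per second over 15 to 24 s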). The note with it: thallium flux BTC fluorescence, at 10 µM, actives lie on both sides.
Assay [7] in a line: inhibitors of Sendai virus-induced IRF3 signaling, primary screen, TLR/RLR signaling modifier project, cell-based, Sendai virus stimulus, luciferase, 10K MLSCN set (AID 602276;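 active means inhibition at or above 50% at 10 µM; inactive means inhibition below 50%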;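 further: firefly luciferase from ISG56 promoter only with Renilla not read in this screen; 0% = Sendai virus plus DMSO and 100% = medium plus DMSO without virus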). Particulars: HEK293 RL24 IRF3 luciferase reporter, at 10 µM, stronger effect = higher value. (In general: A reporter such as luciferase makes a cellular process visible.)
Assay [8] is described as follows: inhibitors of poly I:C-induced TLR3 signaling, primary screen, cell-based, poly I:C stimulus, luciferase, 10K MLSCN set (AID 602277). The note with it: HEK293-TLR3 RL24 IRF3 luciferase reporter, at 10 µM, stronger effect = higher value.

Sequence of Alpha-2C adrenergic receptor (Homo sapiens) (P18825 whole entry, looked up): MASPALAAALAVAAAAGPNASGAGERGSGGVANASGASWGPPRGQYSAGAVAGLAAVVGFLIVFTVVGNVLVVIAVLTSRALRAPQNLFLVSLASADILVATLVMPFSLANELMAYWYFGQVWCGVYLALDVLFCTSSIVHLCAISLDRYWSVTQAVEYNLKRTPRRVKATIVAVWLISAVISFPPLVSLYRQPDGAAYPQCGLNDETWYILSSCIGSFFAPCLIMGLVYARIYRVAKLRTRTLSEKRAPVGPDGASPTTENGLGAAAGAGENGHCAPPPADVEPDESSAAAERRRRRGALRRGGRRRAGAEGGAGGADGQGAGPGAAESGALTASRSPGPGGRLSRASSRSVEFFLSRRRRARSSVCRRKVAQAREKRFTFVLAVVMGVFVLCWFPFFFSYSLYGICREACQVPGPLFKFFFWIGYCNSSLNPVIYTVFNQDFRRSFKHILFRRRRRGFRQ
Sequence of Voltage-gated potassium channel subunit beta-2 (Rattus norvegicus) (P62483 whole entry, looked up): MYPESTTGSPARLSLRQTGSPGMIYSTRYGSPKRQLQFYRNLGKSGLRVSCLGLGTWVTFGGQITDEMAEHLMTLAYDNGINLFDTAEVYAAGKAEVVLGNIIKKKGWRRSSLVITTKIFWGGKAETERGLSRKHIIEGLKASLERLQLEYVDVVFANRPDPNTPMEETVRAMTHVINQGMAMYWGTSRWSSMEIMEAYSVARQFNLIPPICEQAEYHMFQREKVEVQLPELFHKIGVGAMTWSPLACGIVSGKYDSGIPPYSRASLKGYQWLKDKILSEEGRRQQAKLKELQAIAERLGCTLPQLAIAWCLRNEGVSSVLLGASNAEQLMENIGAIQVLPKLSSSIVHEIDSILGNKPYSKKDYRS

For `CC(NC(=O)COc1ccccc1)C(=O)NC1=NCCS1` (centres undefined), the cell count in assay [1] turned out to be 356. For the same compound, the inhibition in assay [1] was 2% (inactive); in assay [3] it was -85.5% (inactive); in assay [7], 14.4% (inactive); in assay [8], 20.3% (inactive). In addition, the inhibition of aggregation in assay [2] was 8.1% (inactive). Also, the nuclei count in assay [2] worked out at 104%; in assay [3], 128%. Also, in assay [4], the fluorescence slope is -0.35 (inactive). The NADPH fluorescence slope in assay [5] was -2.2e-05 (inactive). The slope in assay [6] was 0.00548 (inactive).
As for `O=S(=O)(NCC1CCCO1)c1cc(Cl)ccc1Br` (centres undefined), the cell count in assay [1] worked out at 426. Also, the inhibition in assay [1] is -0.2% (inactive); in assay [3], -4.9% (inactive); in assay [7], -13.6% (inactive); in assay [8] it was -30.7% (inactive). Also, the inhibition of aggregation in assay [2] was 7.4% (inactive). Besides, the nuclei count is 108% in assay [2] and 117% in assay [3]. Further, the fluorescence slope in assay [4] was -0.506 (inactive). Further, the NADPH fluorescence slope in assay [5] is 7.7e-05 (inactive). Further, the slope in assay [6] was 0.00336 (inactive).
As for `O=C(CN1CCN(Cc2ccccc2)CC1)Nc1ccc(Cl)cn1`, the cell count in assay [1] stood at 615. Besides, the inhibition in assay [1] was -12.7% (inactive); in assay [3], -26% (inactive); in assay [7], 17.4% (inactive); in assay [8], 29.5% (inactive). In addition, the inhibition of aggregation in assay [2] was 19.3% (inactive). In addition, the nuclei count in assay [2] was determined as 81.8%; in assay [3] it was 92%. Further, the fluorescence slope in assay [4] is -0.502 (inactive). The NADPH fluorescence slope in assay [5] is -2.1e-05 (inactive). In assay [6], the slope was 0.00402 (inactive).
Consider `NCCN1CCN(CCN)CC1`, for which, in assay [1], the cell count turned out to be 728. In addition, the inhibition in assay [1] was -10% (inactive); in assay [3] it was -23.9% (inactive); in assay [7], 12.2% (inactive); in assay [8], 18.8% (inactive). Moreover, the inhibition of aggregation in assay [2] is -4.6% (inactive). Further, the results for the nuclei count in assay [2] and in assay [3] were 116% and 132%, respectively. Besides, in assay [4], the fluorescence slope was -0.436 (inactive). Also, the NADPH fluorescence slope in assay [5] is -1.1e-05 (inactive). The slope in assay [6] was 0.00707 (inactive).
Regarding `CCCCSc1nnc([C@H](C)NC(=O)OC(C)(C)C)o1`, the cell count in assay [1] was determined as 345. For the same compound, the inhibition in assay [1] was 0.2% (inactive); in assay [3] it was -34.4% (inactive); in assay [7], 11.6% (inactive); in assay [8] it was 14.8% (inactive). Also, the inhibition of aggregation in assay [2] was -2.7% (inactive). In addition, the values for the nuclei count in assay [2] and in assay [3] were 104% and 112%, respectively. Further, the fluorescence slope in assay [4] was -0.266 (inactive). In addition, in assay [5], the NADPH fluorescence slope was -2.9e-05 (inactive). The slope in assay [6] was 0.00436 (inactive).
In the case of `CCCN1C2CCCC1CC(NC(=O)c1ccccc1F)C2` (centres undefined), the cell count in assay [1] worked out at 461. Moreover, the inhibition was 6% (inactive) in assay [1], 14.8% (inactive) in assay [3], 10.6% (inactive) in assay [7] and 17.7% (inactive) in assay [8]. In addition, the inhibition of aggregation in assay [2] was -1.6% (inactive). The figures for the nuclei count in assay [2] and in assay [3] were 115% and 101%, respectively. The fluorescence slope in assay [4] was -0.515 (inactive). Besides, the NADPH fluorescence slope in assay [5] is -4.7e-05 (inactive). Besides, the slope in assay [6] was 0.00485 (inactive).
For `COc1ccc(NC2c3ncccc3C(=O)N2Cc2ccccc2)c(OC)c1` (centres undefined), in assay [1], the cell count is 480. Also, the inhibition in assay [1] is 1.6% (inactive); in assay [3] it was -31.3% (inactive); in assay [7], 7.6% (inactive); in assay [8] it was 15.8% (inactive). The inhibition of aggregation in assay [2] is -17% (inactive). Moreover, the figures for the nuclei count in assay [2] and in assay [3] were 116% and 114%, respectively. Besides, the fluorescence slope in assay [4] is -0.609 (inactive). In assay [5], the NADPH fluorescence slope is -9.3e-06 (inactive). Also, the slope in assay [6] was 0.00393 (inactive).
On to `CSCCC(NC(=O)c1ccco1)C(=O)OC(C)C(=O)NC(=O)NC1CCCCC1` (centres undefined), for which the cell count in assay [1] turned out to be 538. Further, the inhibition in assay [1] is -6.1% (inactive); in assay [3], -79.7% (inactive); in assay [7], 13.1% (inactive); in assay [8], 20.3% (inactive). Besides, the inhibition of aggregation in assay [2] was 7.6% (inactive). For the same compound, the nuclei count in assay [2] was determined as 88%; in assay [3] it was 100%. In addition, the fluorescence slope in assay [4] was -0.485 (inactive). The NADPH fluorescence slope in assay [5] is 1e-05 (inactive). Also, the slope in assay [6] was 0.00394 (inactive).
Turning to `Cc1cnc(SCCc2ccncc2)nc1C`, in assay [1], the cell count was 650. The inhibition was -17% (inactive) in assay [1], -103% (inactive) in assay [3], 6.48% (inactive) in assay [7] and -3.71% (inactive) in assay [8]. Moreover, the inhibition of aggregation in assay [2] was -22.1% (inactive). In addition, the nuclei count in assay [2] stood at 116%; in assay [3], 101%. Further, in assay [4], the fluorescence slope is -0.278 (inactive). The NADPH fluorescence slope in assay [5] was -1.1e-05 (inactive). Besides, the slope in assay [6] was 0.00606 (inactive).
For the compound `CCOC(=O)c1cccc(NC(=O)CSc2nnc(-c3cccnc3)n2C)c1`, the cell count in assay [1] amounted to 505. Besides, the inhibition in assay [1] was -0.3% (inactive); in assay [3], -100% (inactive); in assay [7], 8.88% (inactive); in assay [8] it was 10.4% (inactive). Also, the inhibition of aggregation in assay [2] was 8.9% (inactive). Besides, the nuclei count in assay [2] is 97.6%; in assay [3], 134%. In addition, the fluorescence slope in assay [4] is -0.285 (inactive). Moreover, in assay [5], the NADPH fluorescence slope was -5.6e-05 (inactive). For the same compound, in assay [6], the slope was 0.00612 (inactive).
With `CN(C)CCNC(=O)c1ccc(COCC(F)(F)F)cc1`, the cell count in assay [1] turned out to be 500. For the same compound, the inhibition in assay [1] was -2.2% (inactive); in assay [3], -22.6% (inactive); in assay [7], 14.2% (inactive); in assay [8] it was 9.51% (inactive). In assay [2], the inhibition of aggregation is -17.1% (inactive). Further, the nuclei count in assay [2] stood at 112%; in assay [3] it was 99%. Moreover, in assay [4], the fluorescence slope is -0.408 (inactive). Besides, in assay [5], the NADPH fluorescence slope is -3.8e-05 (inactive). The slope in assay [6] is 0.00605 (inactive).
Regarding `Cc1cccc(Cc2nnc(NC(=O)c3cccc(S(=O)(=O)N4CCOCC4)c3)s2)c1`, the cell count in assay [1] came to 424. Besides, the inhibition was -5.5% (inactive) in assay [1], 0.9% (inactive) in assay [3], 14.3% (inactive) in assay [7] and 30.6% (inactive) in assay [8]. Further, in assay [2], the inhibition of aggregation is -0.5% (inactive). Besides, the nuclei count in assay [2] came out at 106%; in assay [3], 126%. Moreover, the fluorescence slope in assay [4] is -0.422 (inactive). In assay [5], the NADPH fluorescence slope is -7.5e-06 (inactive). In assay [6], the slope was 0.00421 (inactive).
Regarding `O=C1C(C=NCCCn2ccnc2)=C(O)c2ccccc21`, the cell count in assay [1] is 422. The inhibition in assay [1] is 5.8% (inactive); in assay [3], -50.8% (inactive); in assay [7] it was 9.44% (inactive); in assay [8], 37.1% (inactive). Moreover, the inhibition of aggregation in assay [2] is -8.1% (inactive). Also, the nuclei count in assay [2] is 104%; in assay [3] it was 113%. Further, in assay [4], the fluorescence slope is -0.589 (inactive). For the same compound, in assay [5], the NADPH fluorescence slope is -2.7e-05 (inactive). Moreover, the slope in assay [6] is 0.0063 (inactive).
As for `CC(C)(C)NC(=O)C(c1ccco1)N(C(=O)Cn1nnc(-c2ccc(F)cc2)n1)c1ccccc1F` (centres undefined), the cell count in assay [1] turned out to be 562. For the same compound, the inhibition in assay [1] was 1.2% (inactive); in assay [3] it was -96.2% (inactive); in assay [7], 10.9% (inactive); in assay [8], 39.7% (inactive). Further, the inhibition of aggregation in assay [2] was 14.8% (inactive). The nuclei count in assay [2] is 96.5%; in assay [3], 127%. In addition, the fluorescence slope in assay [4] was -0.56 (inactive). The NADPH fluorescence slope in assay [5] is -6.1e-05 (inactive). Moreover, in assay [6], the slope is 0.00563 (inactive).
